# BoNT-A LC inh2: BoNT/A light chain protease inhibitors, primary screen, biochemical, flow cytometry, MLPCN library; Botulinum neurotoxin type A light chain protease (Clostridium botulinum A str. ATCC 3502); multiplex microsphere protease substrate cleavage; inhibition, % at 10 µM; 0.17% of 360,000 active; AID 588499, 2011; further: plate controls were buffer without enzyme for full effect and enzyme alone for no effect
# BJeLR viability: MLPCN primary cell-based screen for lethality selective to Ras in HRASV12 cells. BJeLR (HRASV12) viability, CellTiter-Glo ATP luminescence, 48 h. 0.17% of 300,000 active. inhibition, % (concentration not given with the values); in the data active means inhibition above about 50%; inconclusive means no clear call, values can overlap the other calls
# Vc quorum ag: inducers of Vibrio cholerae quorum light production without autoinducers, primary screen, BH1578 luxS cqsA deficient, single point; 0.16% of 350,000 active; activation, % at 18.7 µM; V. cholerae BH1578 lux reporter, luminescence, 6 h; in the data active means activation mostly above about 9.7%, no sharp cut-off; inconclusive means no clear call, values can overlap the other calls; inactive means mostly below about 3.7%
# Bead autofluor: flagged as autofluorescent in microsphere protease counterscreen; 3.1% of 360,000 active; compound autofluorescence counterscreen, microsphere flow cytometry; active compounds read high; fluorescence intensity (test concentration not listed); in the data active means fluorescence intensity above about 16000; inconclusive means no clear call, values can overlap the other calls
# Anthrax LF inh2: Bacillus anthracis LF protease inhibitors, primary screen, biochemical, multiplex microsphere, MLPCN library; Lethal factor (Bacillus anthracis), P15917; multiplex microsphere protease cleavage assay; inhibition, % at 10 µM; 0.12% of 360,000 active; AID 588501, 2011; further: plate controls were buffer without enzyme for full effect and enzyme alone for no effect
# BoNT-F LC inh: BoNT/F light chain protease inhibitors, primary screen, biochemical, flow cytometry, MLPCN library; Multiplex microsphere protease cleavage assay; inhibition, % at 10 µM; 0.22% of 360,000 active; in the data active means inhibition above about 35%, passing the limit was not always enough; inconclusive means no clear call, values can overlap the other calls; further: plate controls were buffer without enzyme for full effect and enzyme alone for no effect
# * marks the source's active call; other numbers are inactive results; i = inactive; ? = inconclusive; . = no result given. Sampled rows, rich in hits. Any-hit rate of the full collection: about 3.7%. Unless noted, no stated cut-off is given here; in the data, active means inhibition above about 30%; inconclusive means no clear call, values can overlap the other calls; inactive means below that.
SMILES,BoNT-A LC inh2,BJeLR viability,Vc quorum ag,Bead autofluor,Anthrax LF inh2,BoNT-F LC inh
COc1ccc(N2C(=O)CC(Sc3nc4ccccc4s3)C2=O)cc1 (stereo not drawn),-1,-6,0,4550,-4,-2
Cc1ccc(S(=O)(=O)NNc2ccccc2)cc1,?,15,-1,16260*,-1,-3
COc1cccc(-n2nnc3c(=O)n(CC(=O)N4CCC(Cc5ccccc5)CC4)cnc32)c1,?,3,-2,24394*,-4,-1
COc1ccccc1N1CCN(C(=O)N2CCOCC2)CC1,-2,8,0,23262*,-1,-2
C=C(C)C1CC=C(C)/C(=N/NC(=O)c2ccc(NC(=O)CCC)cc2)C1 (stereo not drawn),?,7,0,16939*,0,-4
Oc1ccc2oc3c(c2c1/C=N/n1cnnc1)CCCC3,?,-7,i,21898*,-1,-11
N#C/C(=C\c1cccc(O)c1)C(=O)N1CCCCC1,-2,-5,i,4481,7,47*
CCc1nc2c(OCCC3CCCCC3)cccn2c1N(C)C(=O)c1cccs1,0,.,-1,3583,4,-2
COc1ccccc1-c1c(C)oc2cc(OC(=O)c3ccco3)ccc2c1=O,?,14,2,20703*,0,-4
CN(c1ccccc1C(=O)Nc1ccc2c(c1)OCCO2)S(C)(=O)=O,0,0,3,6096,1,-9
CCOC(=O)c1ccccc1NC(=O)c1cccs1,-2,.,i,17478*,-6,-5
COc1cccc(NC(=O)C(C#N)Cc2ccncc2)c1 (stereo not drawn),6,-4,12,19544*,1,10
Cc1cc(C)n2nc(SCc3c(F)cccc3Cl)nc2n1,1,8,1,2833,18,0
CC(=O)c1cccc(N(CC(=O)N2CCCCC2)S(C)(=O)=O)c1,?,6,-1,24555*,-2,0
CCN(CC)S(=O)(=O)c1cc(NC(=O)COC(=O)CCc2nc3ccccc3s2)ccc1C,?,-3,i,22825*,-5,-1
COC(=O)CSc1nnc(-c2ccc(S(=O)(=O)N3CCCC3)cc2)o1,-1,0,-1,6003,0,3
Cc1cc(C(=O)OCC(=O)Nc2cc(Cl)ccc2C)c(C)o1,2,.,12,5361,5,-8
O=C(O)C1CCC2CCCC21 (stereo not drawn),0,.,.,5298,9,1
CCOC(=O)c1c(-c2ccccc2)csc1NC(=O)c1ccc(N2C(=O)CCC2=O)cc1,1,2,0,22792*,1,1
CC1CCN(S(=O)(=O)c2ccc(NC(=O)Cc3cccs3)cc2)CC1,2,5,i,20322*,-3,1
O=C(c1ccc2c(=O)n3c(nc2c1)CCCCC3)N1CCN(C(c2ccccc2)c2ccccc2)CC1,0,-8,i,23040*,4,-1
CCOc1ccc2[nH]c(=O)c(C(c3nnnn3C3CCCCC3)N3CCN(CC)CC3)cc2c1 (stereo not drawn),?,7,i,21002*,2,-2
CC(C)n1cnc2cc(NCc3ccccn3)ccc21,-2,2,0,20604*,-4,-7
O=C(C1CCN(S(=O)(=O)c2ccccc2)CC1)N1CCCCC1,-1,2,-1,5171,1,1
COC(=O)C1CC(=O)N(c2ccc(C)cc2)C1 (stereo not drawn),0,0,-1,2606,-2,1
SMILES,BoNT-A LC inh2,BJeLR viability,Vc quorum ag,Bead autofluor,Anthrax LF inh2,BoNT-F LC inh
CC(C)c1ccc(/C=C2\CC/C(=C\C=N\N(C)C)C2=O)cc1,0,5,i,8046,-10,0
CC(C)C[C@H]1CN([C@@H](Cc2ccc(O)cc2)CN2CCC[C@H]2CN2C(=O)C(=O)NC[C@@H]2Cc2ccccc2)C(=O)C(=O)N1CC1CCCCCC1,0,.,.,5587,-1,8
COc1cc(NC(=O)C2CC(c3cccc(Br)c3)=NO2)cc(OC)c1OC (stereo not drawn),5,-1,-1,3964,16,0
COc1ccccc1NC(=O)c1cc(S(=O)(=O)N2CCC3(CC2)OCCO3)ccc1F,0,-8,0,20818*,0,1
N#CCSc1ccsc1C(=O)Nc1ccc(F)cc1,0,14,-2,16375*,-2,-5
CCOC(=O)[C@]12Cc3c(cc(OC)c(OC)c3OC)[C@H]1N(Cc1ccccc1)C(=O)c1cc(OC)ccc12,0,.,.,5615,-4,-6
CC(=O)NCCn1c(SCC(=O)NCc2ccco2)nc2ccccc2c1=O,-2,6,i,17328*,-4,-4
N#CCC1c2ccccc2CCN1C(=O)Nc1ccc(Cl)cc1 (stereo not drawn),0,5,-7,9737,-1,3
O=[N+]([O-])c1cc(/C=N/OCc2c(Cl)cccc2Cl)ccc1N1CCOCC1,1,8,-27,22744*,-6,-3
C=CCn1c(NCCc2ccccc2)nc2c1c(=O)n(C)c(=O)n2C,-1,7,0,2913,-4,-2
COC(=O)C1(C(=O)OC)C/C=C\CCN(S(=O)(=O)c2ccccc2[N+](=O)[O-])CC1,0,.,.,5648,2,0
CN1C(=O)S/C(=C\c2ccccc2OCc2ccc(C(=O)O)cc2)C1=O,0,2,-1,2193,1,3
COc1cccc(CN2CCN(Cc3cc(OC)c(OC)cc3[N+](=O)[O-])CC2)c1,?,-20,1,16274*,-13,14
COc1ccc(OC)c(N(CC(=O)N2CCC(C)CC2)S(=O)(=O)c2ccccc2)c1,?,9,-3,20367*,-7,0
COc1ccc(-n2cc(-c3ccccc3)c3c(N4CCN(CCO)CC4)ncnc32)cc1,7,-8,0,20444*,-2,8
COCCCN1C(=O)c2ccccc2C1C(=O)NC1CCCCCC1 (stereo not drawn),2,14,i,22972*,1,1
Cn1ncc([N+](=O)[O-])c1C(=O)Nc1ccn(Cc2ccccc2F)n1,-3,-6,0,24402*,-4,-2
CCOCCC(=O)Nc1ccc2c(c1)c(=O)n(C)n2C/C=C/c1ccccc1,0,.,0,3463,-3,-3
O=C(O)CC1(O)C(=O)N(Cc2ccccc2)c2ccccc21 (stereo not drawn),-1,-4,0,2603,-2,-3
O=c1[nH]c(-c2ccccc2)ncc1OCc1ccccc1,0,.,i,4233,-9,-5
